According to PubChem BioAssay (NCATS):
Inconclusive results are not listed. A call without a number means that no potency is given here. Active and inactive are the calls of the source. Unless noted, the call rests on the fitted dose curve.

How the values were obtained:
[1] = qHTS for Inhibitors of the Functional Ribonucleoprotein Complex (vRNP) of Lassa (LASV) Arenavirus: LASV Primary Screen - GLuc reporter signal (AID 1347082; calls by dose curve; tested in HEK293 reporter line; further: nearly all actives have a fitted effect of over 60% in size)
[2] = qHTS for Inhibitors of the Functional Ribonucleoprotein Complex (vRNP) of Lassa (LASV) Arenavirus: Viability assay - alamar blue signal for LASV Primary Screen (AID 1347083; calls by dose curve; tested in HEK293 reporter line; further: nearly all actives have a fitted effect of over 80% in size)
[3] = qHTS for Inhibitors of the Functional Ribonucleoprotein Complex (vRNP) of Lymphocytic Choriomeningitis Arenaviruses (LCMV): Viability assay - alamar blue signal for LCMV Primary Screen (AID 1347085; calls by dose curve; tested in HEK293 reporter line; further: nearly all actives have a fitted effect of over 80% in size)
[4] = molecular target: Nucleoprotein (Lymphocytic choriomeningitis virus (strain Armstrong)) (UniProt P09992); experiment: qHTS for Inhibitors of the Functional Ribonucleoprotein Complex (vRNP) of Lymphocytic Choriomeningitis Arenaviruses (LCMV): LCMV Primary Screen - GLuc reporter signal (AID 1347086); further: nearly all actives have a fitted effect of over 70% in size
Potency means the concentration at half of the fitted maximal effect.

Sequence of Nucleoprotein (Lymphocytic choriomeningitis virus (strain Armstrong)) (P09992 whole entry, looked up): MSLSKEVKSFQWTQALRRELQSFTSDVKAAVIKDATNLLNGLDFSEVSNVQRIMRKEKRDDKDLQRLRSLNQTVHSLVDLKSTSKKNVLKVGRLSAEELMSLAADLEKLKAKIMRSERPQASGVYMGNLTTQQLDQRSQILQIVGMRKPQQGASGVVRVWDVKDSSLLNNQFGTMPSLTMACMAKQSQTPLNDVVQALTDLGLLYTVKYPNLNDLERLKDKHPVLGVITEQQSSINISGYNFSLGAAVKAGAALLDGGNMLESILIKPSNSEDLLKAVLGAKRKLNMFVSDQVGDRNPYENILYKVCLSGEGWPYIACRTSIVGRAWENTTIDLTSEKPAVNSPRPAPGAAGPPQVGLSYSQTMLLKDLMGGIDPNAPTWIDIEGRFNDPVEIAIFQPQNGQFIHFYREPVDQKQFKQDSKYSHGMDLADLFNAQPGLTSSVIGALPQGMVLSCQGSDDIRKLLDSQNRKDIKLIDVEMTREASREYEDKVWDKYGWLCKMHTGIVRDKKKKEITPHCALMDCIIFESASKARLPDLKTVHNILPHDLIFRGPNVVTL

| Structure (SMILES) | Potency [1] | Potency [2] | Potency [3] | Potency [4] |
| --- | --- | --- | --- | --- |
| C/C(=C1\CCOC(=O)S1)N(C=O)Cc1cnc(C)nc1N | inactive | inactive | inactive | inactive |
| CCN(CC)CCc1nc(-c2ccccc2)no1 | inactive | inactive | inactive | inactive |
| Cc1cnc(Nc2ccc(F)cc2Cl)nc1-c1c[nH]c(C(=O)N[C@H](CO)c2cccc(Cl)c2)c1 | 19300 nM (active) | 15.3 µM (active) | 7.69 µM (active) | 17.2 µM (active) |
| CCc1c(C)[nH]c2c1C(=O)C(CN1CCOCC1)CC2 (stereo unspecified) | inactive | inactive | inactive | inactive |
| O=C(O)c1ccccn1 | inactive | inactive | inactive | inactive |
| CC(C)C(C)(C)C(C)(C)C(C)(C)S | inactive | inactive | inactive | inactive |
| CC(C)(C)c1cc(C(=O)O)c(NC(=O)Nc2ccc3[nH]ncc3c2)s1 | inactive | inactive | inactive | inactive |
| Oc1cccc(-c2nc(N3CCOCC3)c3oc4ncccc4c3n2)c1 | 993 nM (active) | 0.885 µM (active) | 1.4 µM (active) | 1.4 µM (active) |
| CCn1cc(C(=O)O)c(=O)c2cc3c(cc21)OCO3 | inactive | inactive | inactive | inactive |
| O=C(C=Cc1cccnc1)NCCCCC1CCN(C(=O)c2ccccc2)CC1 | 68.5 nM (active) | 0.0611 µM (active) | 0.0385 µM (active) | 0.0385 µM (active) |
| N#C/C(=C1\SCC(c2ccccc2Cl)S1)n1ccnc1 (stereo unspecified) | inactive | inactive | inactive | inactive |
| CCN(c1ccccc1)c1cc(NC)[n+](C)c(C)n1 | inactive | inactive | inactive | inactive |
| O=C(O)c1ccccc1O | inactive | inactive | inactive | inactive |
| NCCCC(N)(C(=O)O)C(F)F (stereo unspecified) | inactive | inactive | inactive | inactive |
| O=C(O)CCC1CCC(c2cc(F)ccc2F)(S(=O)(=O)c2ccc(Cl)cc2)CC1 (stereo unspecified) | inactive | inactive | inactive | inactive |
| Cc1c(CN2CCN(C(=O)C(C)C)CC2)sc2c(N3CCOCC3)nc(-c3cnc(N)nc3)nc12 | 273 nM (active) | 0.137 µM (active) | 0.273 µM (active) | 0.217 µM (active) |
| Nc1nnnn1-c1ccccc1 | inactive | inactive | inactive | inactive |
| O=C(O)c1ccc2cc(-c3ccc(O)c(C45CC6CC(CC(C6)C4)C5)c3)ccc2c1 | inactive | inactive | inactive | inactive |
| N#CC[C@H](C1CCCC1)n1cc(-c2ncnc3[nH]ccc23)cn1 | inactive | inactive | inactive | inactive |
| C=C1C(=CC=C2CCCC3(C)[C@@H]([C@H](C)C=CC=CC(O)(CC)CC)CC[C@@H]23)C[C@@H](O)C[C@@H]1O (stereo partly specified) | inactive | inactive | inactive | inactive |

| Structure (SMILES) | Potency [1] | Potency [2] | Potency [3] | Potency [4] |
| --- | --- | --- | --- | --- |
| CC(C)(C)c1cc(C(C)(C)C)c(NC(=O)c2c[nH]c3ccccc3c2=O)cc1O | inactive | inactive | inactive | inactive |
| O=C(C=Cc1ccc(/C=C/C(=O)Nc2ccc(C3=NCCN3)cc2)cc1)Nc1ccc(C2=NCCN2)cc1 | inactive | inactive | inactive | inactive |
| Cc1cccc(C)c1NC(=O)c1ccc(N)cc1 | inactive | inactive | inactive | inactive |
| O=c1[nH]c(-c2ccc(C(F)(F)F)cc2)nc2c1CSCC2 | inactive | inactive | inactive | inactive |
| CC(=O)Oc1cccc(C)c1 | inactive | inactive | inactive | inactive |
| CC(C[N+](C)(C)C)OC(N)=O (stereo unspecified) | inactive | inactive | inactive | inactive |
| CCC[C@H](NC(=O)C(C#N)=Cc1cccc(Br)n1)c1ccccc1 | inactive | 34.3 µM (active) | inactive | inactive |
| Cn1cc(-c2ccc3nnc(C(F)(F)c4ccc5ncccc5c4)n3n2)cn1 | inactive | inactive | inactive | inactive |
| CCOc1ccc(Cc2cc([C@@H]3O[C@H](CO)[C@@H](O)[C@H](O)[C@@H]3O)ccc2Cl)cc1 | inactive | inactive | inactive | inactive |
| CC1(C)SCCN(S(=O)(=O)c2ccc(OCC#CCO)cc2)[C@@H]1C(=O)NO | inactive | inactive | inactive | inactive |
| Nc1nc2c(ncn2CCC(CO)CO)c(=O)[nH]1 | inactive | inactive | inactive | inactive |
| Clc1ccc(-c2nc3sccn3c2C=NOCc2ccc(Cl)c(Cl)c2)cc1 | inactive | inactive | inactive | inactive |
| OCc1c[nH]c2ccccc12 | inactive | inactive | inactive | inactive |
| COc1ccccc1O | inactive | inactive | inactive | inactive |
| CCCCOCCOc1nc(-c2ccc(C(=O)O)c(F)c2)sc1C | inactive | inactive | inactive | inactive |
| NC(=O)c1ccc(-c2nc(-c3ccc4c(c3)OCO4)c(-c3ccccn3)[nH]2)cc1 | inactive | inactive | inactive | inactive |
| CCOC(=O)C(=O)CCCCCCl | inactive | inactive | inactive | inactive |
| O=C(O)CCc1ccc(NCc2cccc(Oc3ccccc3)c2)cc1 | inactive | inactive | inactive | inactive |
| c1ccc2[nH]ccc2c1 | inactive | inactive | inactive | inactive |
| N#Cc1c(O)c2c(-c3ccc(-c4ccccc4O)cc3)csc2[nH]c1=O | inactive | inactive | inactive | inactive |

| Structure (SMILES) | Potency [1] | Potency [2] | Potency [3] | Potency [4] |
| --- | --- | --- | --- | --- |
| Nc1ccccc1NC(=O)c1ccc(CNc2nccc(-c3cccnc3)n2)cc1 | inactive | 6.85 µM (active) | 12.2 µM (active) | inactive |
| CN1CCN(c2c(F)cc3c(=O)c(C(=O)O)cn4c3c2OCN4C)CC1 | inactive | inactive | inactive | inactive |
| Nc1ccccc1N | inactive | inactive | inactive | inactive |
| OC[C@H]1O[C@@H](n2cnc3c2NC=NC[C@@H]3O)C[C@H]1O | inactive | inactive | inactive | inactive |
| CCCCC(CC)COC(=O)c1ccc(N(C)C)cc1 (stereo unspecified) | inactive | inactive | inactive | inactive |
| CS(=O)(=O)Nc1ccc([N+](=O)[O-])cc1Oc1ccccc1 | inactive | inactive | inactive | inactive |
| Cc1cccc(-c2nn(C(=S)Nc3ccccc3)cc2-c2ccnc3ccccc23)n1 | inactive | inactive | inactive | inactive |
| CCOC(=O)C(C)Oc1cccc2c(=O)n(CC(=O)Nc3ccc4c(c3)OCCO4)ccc12 (stereo unspecified) | inactive | inactive | inactive | inactive |
| CCN1CCN(Cc2ccc(-c3cc4c(N[C@H](C)c5ccccc5)ncnc4[nH]3)cc2)CC1 | inactive | 0.0077 µM (active) | inactive | inactive |
| COc1nc(-c2ccc3c(c2)OCO3)n(-c2ccc(NC(=O)CSc3ccccc3)cc2)n1 | inactive | inactive | inactive | inactive |
| Cn1cncc1[C@@](N)(c1ccc(Cl)cc1)c1ccc2c(c1)c(-c1cccc(Cl)c1)cc(=O)n2C | inactive | 4.32 µM (active) | 2.43 µM (active) | 1.37 µM (active) |
| C=CCn1c(=O)c2cnc(Nc3ccc(N4CCN(C)CC4)cc3)nc2n1-c1cccc(C(C)(C)O)n1 | 685 nM (active) | 0.172 µM (active) | 0.611 µM (active) | 0.968 µM (active) |
| CCCOC(=O)c1ccc(O)cc1 | inactive | inactive | inactive | inactive |
| COc1cc2ncnc(-n3nc(-c4ccccn4)nc3N)c2cc1OC | 13700 nM (active) | 19.3 µM (active) | 7.69 µM (active) | 2.43 µM (active) |
| CC(C)(C)COc1ccc(-n2cc(C(=O)O)cn2)cc1C#N | inactive | inactive | inactive | inactive |
| C[C@H](NC(=O)Cc1cc(F)cc(F)c1)C(=O)N[C@@H]1C(=O)N(C)c2ccccc2-c2ccccc21 | inactive | inactive | inactive | inactive |
| COc1nc(C)cnc1NS(=O)(=O)c1cccnc1-c1ccc(-c2nnco2)cc1 | inactive | inactive | inactive | inactive |
| NCCS | inactive | inactive | inactive | inactive |
| CC(=O)OCC(=O)[C@@]1(O)[C@H](C)C[C@H]2[C@@H]3C=C(C)C4=Cc5c(cnn5-c5ccccc5)C[C@]4(C)[C@@H]3[C@@H](O)C[C@@]21C | inactive | inactive | inactive | inactive |
